High-throughput results (PubChem)
ALR H2O2 inh – human ALR oxidase inhibition via reduced H2O2. P55789. purified ALR, DTT oxidation, H2O2 HRP-luminol luminescence. inhibition, % (no concentration beside the values). actives 3.8% (n = 290,000);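 active = mean replicate inhibition above about 79%, with every replicate also reaching it, limit read from the data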
Target sequence (P55789 whole entry, looked up): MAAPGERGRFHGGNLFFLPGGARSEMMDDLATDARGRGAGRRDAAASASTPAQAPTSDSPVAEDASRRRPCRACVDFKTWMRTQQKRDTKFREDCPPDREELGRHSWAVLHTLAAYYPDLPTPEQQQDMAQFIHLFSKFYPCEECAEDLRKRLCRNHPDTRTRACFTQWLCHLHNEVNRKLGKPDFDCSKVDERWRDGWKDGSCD
LANA-H2B inh – blocks KSHV LANA binding to histone H2A/H2B. actives 0.6% (n = 320,000). inhibition, % (test concentration not listed). cell-free LANA-H2A/H2B peptide, fluorescence polarization. Q9QR71; in the data active = inhibition mostly above about 10%, no sharp cut-off; inactive = mostly below about 6.7%
Rtt109 HAT inh – inhibitors of Candida albicans Rtt109/Vps75 histone acetyltransferase; actives 0.16% (n = 330,000); inhibition, % at 34.9 µM; Q5AAJ8; purified Rtt109/Vps75, ThioGlo CoA-SH fluorescence, 4 h; AID 540336;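 active = inhibition of at least 50% in every replicate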
Target sequence (Q5AAJ8 whole entry, looked up): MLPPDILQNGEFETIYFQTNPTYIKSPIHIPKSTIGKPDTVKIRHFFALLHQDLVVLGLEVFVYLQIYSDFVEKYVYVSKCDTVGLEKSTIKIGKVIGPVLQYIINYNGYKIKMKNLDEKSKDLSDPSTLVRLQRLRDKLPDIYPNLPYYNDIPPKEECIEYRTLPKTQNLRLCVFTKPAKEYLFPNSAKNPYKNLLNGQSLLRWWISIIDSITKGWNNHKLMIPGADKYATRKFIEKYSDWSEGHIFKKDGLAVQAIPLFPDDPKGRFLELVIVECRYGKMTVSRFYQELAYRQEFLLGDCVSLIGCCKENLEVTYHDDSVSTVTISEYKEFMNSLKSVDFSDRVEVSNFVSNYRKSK
PRMT1 inh – PRMT1 (human) inhibition, primary screen. actives 1.3% (n = 370,000). Q99873. recombinant PRMT1, activity-based probe fluorescence polarization. inhibition, % at 2.79 µM;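 active = inhibition above about 21% made by adding two undisclosed values, limit read from the data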
ABHD5 PLIN5 PPI – inhibitors of human ABHD5-perilipin-5 interaction | actives 0.78% (n = 360,000) | Split G. princeps luciferase complementation, luminescence, 4 h | Q00G26+Q8WTS1 | inhibition, % at 4 µM | AID 602281;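 active = inhibition above the mean inhibition across every tested compound plus 3 SD, cut at about 22% in these data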;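 also: 0% = DMSO only wells and the 100% control is not disclosed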
rCAG RNA binder – binds r(CAG) RNA repeats. r(CAG) RNA repeat, TO-PRO-1 dye displacement fluorescence. AID 651821. actives 1.3% (n = 370,000). inhibition, % at 3 µM;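 active = inhibition above the plate cutoff, the mean of all test compounds on that plate plus 3 SD, cut at about 35% in these data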;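 also: 0% = DMSO alone and 100% = 100 µM mitoxantrone as full dye displacement; higher means more dye released from RNA so lower well fluorescence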
The depositor's hits bear a star; ? = inconclusive; / = no result given. An excerpt weighted towards active compounds, which were near 5.9% of everything screened.

SMILES	ALR H2O2 inh	LANA-H2B inh	Rtt109 HAT inh	PRMT1 inh	ABHD5 PLIN5 PPI	rCAG RNA binder
O=C(NCC(=O)N1CCN(c2ccccc2O)CC1)c1cccs1	99.1*	5.6	-1.9	1.9	-17.2	4.1
CN(C)S(=O)(=O)c1ccc(C(=O)NCc2nc3ccccc3s2)cc1	/	14.7*	0.0	-3.0	9.7	0.6
CC(C)C(=O)NNc1ccccc1	42.3	2.2	13.6	-2.5	-0.4	2.2
O=C1/C(=C/c2ccc(O)c(O)c2)Oc2cc(O)ccc21	98.4*	-2.9	-4.7	4.9	6.7	-3.0
Nc1ccccc1SC1CC(=O)N(c2ccc(Cl)c(Cl)c2)C1=O (stereo not given)	0.5	0.0	-0.2	1.2	-4.1	5.0
CCN(CC)c1ccc(NC(=O)c2ccc(NC(=O)C3CCCO3)cc2)c(C)c1 (stereo not given)	99.1*	-0.1	3.4	2.3	3.8	-4.9
COc1ccc(N2CCN(C(c3cccs3)C(C)NC(=O)C(=O)N3CCOCC3)CC2)cc1 (stereo not given)	?	4.9	-0.1	6.0	-3.0	-5.1
O=C(NCc1ccc(Cl)cc1)c1ccccc1CCc1ccccc1	2.8	5.3	52.0*	0.1	-0.3	-3.9
CCc1cc(SC#N)ccc1N	/	0.0	5.1	23.9*	-37.3	3.1
O=S(=O)(NCc1cn(Cc2ccccc2)nn1)c1ccccc1Br	/	/	/	2.8	/	7.1
COc1ccc(C(=O)c2[nH]c(N)c(C(=O)NCCc3c[nH]c4ccccc34)c2-c2ccccc2C(F)(F)F)cc1	/	/	/	1.8	/	9.7
COc1cc(OC)cc(C(=O)Nc2cc(C)nn2-c2ccccc2)c1	/	7.4	-2.5	-4.8	-1.3	-1.8
COc1ccc(NC2CCCN(C(=O)C3=NNC(=O)CC3)C2)cc1 (stereo not given)	/	/	/	-2.4	4.6	3.5
CC(=O)Nc1nc(-c2ccc3c(c2)OCO3)cs1	-4.4	3.2	1.6	-0.6	1.1	3.2
Clc1ccc(-c2nnc(-c3ccccc3)c(N3CCSCC3)n2)cc1	47.2	-0.2	6.6	-0.7	-9.5	-0.3
Cc1cc2c(c(=O)o1)C(CCC1CCCCC1)C(C#N)=C(N)O2 (stereo not given)	96.8*	-7.4	/	-3.3	6.7	2.4
COC(=O)c1ccc(O)c(Sc2cc(C(=O)OC)ccc2O)c1	87.6*	-1.7	-5.7	2.1	-4.3	11.3
Cc1ccc(CSc2ncnc3ccccc23)cc1	-15.3	0.1	0.6	13.2	-2.9	3.0
COCCN1CC(=O)N2C(c3cccc(OC)c3)c3[nH]c4ccccc4c3C[C@H]2C1=O (stereo not given in full)	99.0*	0.8	2.5	-1.9	-2.2	-2.5
O=C(NC(=S)N1CCN(c2ccc(O)cc2)CC1)c1cccs1	98.9*	-1.6	14.7	9.3	2.8	6.8
CCOC(=O)c1c(C)[nH]c(C(=O)OCC(=O)N2CCN(S(=O)(=O)c3ccc(C)cc3C)CC2)c1C	-3.4	122.3*	6.5	1.3	-0.7	6.9
CCOC(=O)[C@@H]1[C@H]2COc3ccc(Br)cc3[C@H]2N2C(=O)N(c3ccc(C(F)(F)F)cc3)C(=O)[C@]12C	-4.2	1.1	2.4	0.8	-6.9	2.3
CCOc1cc(/C=C2\NC(=S)N(c3c(C)n(C)n(-c4ccccc4)c3=O)C2=O)ccc1O	98.6*	-8.2	26.3	-3.2	-3.4	-6.7
COc1ccc(N2C(=O)c3ccccc3NC(=O)C2C(=O)Nc2ccc(N3CCOCC3)cc2)cc1 (stereo not given)	/	/	/	0.3	1.4	5.9
COc1cc(-c2oc3cc(O)cc(O)c3c(=O)c2O[C@@H]2O[C@H](COC3O[C@@H](C)[C@H](O)[C@@H](O)[C@H]3O)[C@@H](O)[C@H](O)[C@H]2O)ccc1O (stereo not given in full)	93.6*	1.6	6.7	1.1	0.2	-0.2
SMILES	ALR H2O2 inh	LANA-H2B inh	Rtt109 HAT inh	PRMT1 inh	ABHD5 PLIN5 PPI	rCAG RNA binder
NS(=O)(=O)c1ccc(CCNC(=O)CCC(=O)c2cccs2)cc1	-2.6	1.6	7.4	3.7	-3.6	14.1
CN=c1scc(-c2ccccc2Br)n1/N=C/c1ccc[nH]1	4.9	-4.2	/	/	/	/
Cc1cc(C)n2cc(CSc3nc4ccccc4[nH]3)nc2n1	99.0*	10.8	5.1	2.2	1.2	0.6
COc1ccc(C2CC(=O)C(c3cccc(OC)c3)=CN2Cc2ccccc2)cc1 (stereo not given)	/	/	/	3.3	/	3.7
CCOC(=O)CSc1nc(N2CCOCC2)c2c(c1C#N)CC(C)(C)N(C)C2	99.6*	15.2*	-8.9	2.1	-1.2	-0.9
CC(C)n1cnc2cc(NCc3ccccn3)ccc21	74.5	-0.6	7.4	2.5	-0.9	-1.7
O=C1CNC(=S)N1CCOc1ccccc1	-8.0	2.8	-6.8	-0.3	0.3	2.6
CC(CCN1CCC(C(O)(c2ccccc2)c2ccccc2)CC1)Oc1ccc(F)cc1 (stereo not given)	/	/	/	0.3	/	-0.9
COc1cccc(-c2nc(CS(=O)(=O)CC(=O)Nc3ccccc3Cl)c(C)o2)c1	87.5*	2.5	5.9	-2.6	-1.8	-0.5
Cc1ccc(-c2nc(=S)c3c(n2Cc2ccco2)CC(C)(C)OC3)cc1	97.0*	2.9	18.4	/	54.7*	/
Clc1ccc(CSc2nnc(-c3ccccn3)n2Cc2ccco2)cc1Cl	/	/	/	3.3	-2.0	1.6
N#Cc1sc2nc(N3CCCCC3)c3c(c2c1N)CCCC3	98.3*	2.2	-22.2	-1.3	-12.8	8.6
Nc1ccc(SCc2cccnc2)cc1	99.6*	-0.7	0.2	4.8	1.5	2.2
CCN(CC)CCOC(=O)C(c1ccccc1)c1ccccc1	-9.3	8.9	3.1	-0.2	-10.7	-3.1
O=C(NC(Cc1ccccc1)C(=O)Oc1ccc2c(C(F)(F)F)cc(=O)oc2c1)OCc1ccccc1 (stereo not given)	3.4	175.1*	2.3	/	1.2	/
COCCCNC(=O)CSc1nnc(-c2cccnc2)n1C1CCCCC1	/	/	/	-4.5	/	-0.7
O=C(c1c[nH]c2ccccc12)N1CCN(c2ccccc2)CC1	87.4*	-1.2	6.2	4.1	5.2	1.2
CCN(CC(=O)Nc1ccc(N2CCOCC2)cc1)C(=O)COc1ccccc1OC	90.9*	10.5*	/	0.7	0.2	-4.9
CCCC(C)C(=O)Nc1ccc(S(=O)(=O)Nc2nccs2)cc1 (stereo not given)	/	-0.2	4.9	-3.0	1.1	9.5
CCCCOC(=O)c1ccc(Nc2ncnc3nc[nH]c23)cc1	-8.9	-4.6	-1.1	-2.0	6.2	1.6
CC(C)c1ccc(S(=O)(=O)N2CCN(CC(=O)c3ccc(O)c(O)c3)CC2)cc1	99.1*	1.1	12.1	14.8	0.2	10.2
